From PubChem BioAssay AID1159580 (chemical genetic matrix, 2015)
Where “and” joins values, the source holds several entries; their conditions need not be identical. Equal values may be shown once. The campaign covered roughly 5,500 compounds. About 2,000 (36%) were called active. Not shown: some 18% with an inconclusive outcome. Cut-off read from the data, not from the text of the source: active = normalized growth mostly below about 0.91 (no sharp cut-off); inconclusive = no clear call, values can overlap the other calls; inactive = mostly above about 0.92. Some of the results follow.

Assay: chemical genetic growth profiling, strain panel (AID 1159580);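 note: tested at 20 µM; growth read once vehicle control cultures reached saturation at 30 °C; 1 = growth at the plate median or of vehicle wells; lower values mean less growth of the strain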
Conditions: S. cerevisiae deletion strains, growth OD

Measured: normalized growth

CN1CCN(CC(=O)N2c3ccccc3C(=O)Nc3cccnc32)CC1
inactive: locus YAL013W, strain DEP1, stronger effect = lower value 1.01 | locus YAL021C, strain ccr4, stronger effect = lower value 0.991 | locus YAL026C, strain drs2, stronger effect = lower value 1.03 | locus YAL030W, strain snc1, stronger effect = lower value 0.999 | locus YAL040C, strain CLN3, stronger effect = lower value 0.963 | locus YBL061C, strain skt5, stronger effect = lower value 1.01 | locus YBR009C, strain hhf1, stronger effect = lower value 0.999 | locus YBR021W, strain FUR4, stronger effect = lower value 1.02 | locus YBR023C, strain chs3, stronger effect = lower value 1.01 | locus YBR171W, strain sec66, stronger effect = lower value 1.02 | locus YBR229C, strain ROT2, stronger effect = lower value 1.01 | locus YBR231C, strain swc5, stronger effect = lower value 1.01 | locus YBR279W, strain paf1, stronger effect = lower value 1.01 | locus YCL011C, strain gbp2, stronger effect = lower value 1.02 | locus YCL016C, strain dcc1, stronger effect = lower value 1 | locus YCL029C, strain bik1, stronger effect = lower value 1.02 | locus YCL061C, strain MRC1 (second series), stronger effect = lower value 0.981 | locus YCL061C, strain MRC1, stronger effect = lower value 1.02 | locus YCL069W, strain vba3, stronger effect = lower value 1.03 | locus YCR088W, strain abp1, stronger effect = lower value 1.01 | locus YDL005C, strain med2, stronger effect = lower value 0.999 | locus YDL035C, strain GPR1, stronger effect = lower value 1.02 | locus YDL040C, strain nat1, stronger effect = lower value 0.992 | locus YDL074C, strain BRE1, stronger effect = lower value 1.05 | locus YDL101C, strain DUN1, stronger effect = lower value 1.02 | locus YDL134C, strain PPH21, stronger effect = lower value 0.991 | locus YDL185W, strain tfp1, stronger effect = lower value 1 | locus YDL192W, strain arf1, stronger effect = lower value 1.01 | locus YDR001C, strain nth1, stronger effect = lower value 1.01 | locus YDR069C, strain doa4, stronger effect = lower value 0.989 | locus YDR101C, strain arx1, stronger effect = lower value 1 | locus YDR137W, strain rgp1, stronger effect = lower value 1.02 | locus YDR150W, strain NUM1, stronger effect = lower value 1.01 and 1 | locus YDR159W, strain sac3, stronger effect = lower value 1.01 | locus YDR162C, strain NBP2, stronger effect = lower value 1.01 | locus YDR195W, strain ref2 0.999 | locus YDR297W, strain sur2, stronger effect = lower value 1.01 | locus YDR318W, strain mcm21, stronger effect = lower value 1.02 | locus YDR334W, strain swr1, stronger effect = lower value 1.04 | locus YDR335W, strain msn5, stronger effect = lower value 1.04 | locus YDR363W, strain ESC2, stronger effect = lower value 1.02 | locus YDR388W, stronger effect = lower value 1.02 | locus YDR392W, strain spt3, stronger effect = lower value 1.01 | locus YDR502C, strain sam2, stronger effect = lower value 1.02 | locus YEL003W, strain gim4, stronger effect = lower value 1.01 | locus YEL037C, strain rad23, stronger effect = lower value 1.01 | locus YEL061C, strain CIN8 (second series), stronger effect = lower value 1.03 | locus YEL061C, strain CIN8, stronger effect = lower value 1.01 | locus YER002W, strain NOP16, stronger effect = lower value 0.986 | locus YER015W, strain faa2, stronger effect = lower value 1.02 | locus YER016W, strain bim1, stronger effect = lower value 0.997 | locus YER110C, stronger effect = lower value 1.02 | locus YER111C, strain swi4, stronger effect = lower value 1.02 | locus YER155C, strain BEM2 (second series), stronger effect = lower value 1.08 | locus YER155C, strain BEM2, stronger effect = lower value 1.01 | locus YER167W, strain BCK2, stronger effect = lower value 1.02 | locus YFR010W, strain ubp6, stronger effect = lower value 1.02 | locus YGL078C, strain dbp3, stronger effect = lower value 1.01 | locus YGL086W, strain mad1, stronger effect = lower value 1.01 | locus YGL167C, strain pmr1, stronger effect = lower value 1.01 | locus YGL173C, strain kem1, stronger effect = lower value 1.06 | locus YGL227W, strain vid30, stronger effect = lower value 1.02 | locus YGL240W, strain doc1, stronger effect = lower value 1.02 | locus YGL248W, strain PDE1, stronger effect = lower value 1.01 | locus YGL253W, strain hxk2, stronger effect = lower value 1.01 | locus YGR078C, strain PAC10, stronger effect = lower value 1.02 | locus YGR135W, strain pre9, stronger effect = lower value 1.01 | locus YGR229C, strain SMI1, stronger effect = lower value 1.01 and 0.968 | locus YGR252W, strain gcn5, stronger effect = lower value 0.995 | locus YHR013C, strain ard1, stronger effect = lower value 1.03 | locus YHR027C, strain rpn1, stronger effect = lower value 1.01 | locus YHR030C, strain SLT2, stronger effect = lower value 1.01 and 0.978 | locus YHR079C, strain IRE1 (second series), stronger effect = lower value 1.02 | locus YHR079C, strain IRE1, stronger effect = lower value 0.986 | locus YHR094C, strain hxt1, stronger effect = lower value 1.02 | locus YHR129C, strain ARP1, stronger effect = lower value 0.995 | locus YHR142W, strain chs7, stronger effect = lower value 1.04 | locus YHR200W, strain rpn10, stronger effect = lower value 1.01 | locus YIL066C, strain RNR3, stronger effect = lower value 1.01 | locus YIL073C, strain SPO22, stronger effect = lower value 1.02 | locus YIL125W, strain kgd1, stronger effect = lower value 1.01 | locus YIR030C, strain dcg1, stronger effect = lower value 1.01 | locus YJL092W, strain hpr5, stronger effect = lower value 1.02 | locus YJL095W, strain BCK1 (second series), stronger effect = lower value 0.991 | locus YJL095W, strain BCK1, stronger effect = lower value 1.04 and 0.99 | locus YJL115W, strain asf1, stronger effect = lower value 1.01 | locus YJL129C, strain trk1, stronger effect = lower value 1.03 | locus YJL134W, strain LCB3, stronger effect = lower value 1.01 | locus YJL154C, strain vps35, stronger effect = lower value 1.01 | locus YJL164C, strain tpk1, stronger effect = lower value 1.01 | locus YJL166W, strain qcr8, stronger effect = lower value 1.03 | locus YJL168C, strain set2, stronger effect = lower value 1.02 | locus YJL187C, strain SWE1 (second series), stronger effect = lower value 1.01 | locus YJR043C, strain POL32, stronger effect = lower value 1.01 | locus YJR066W, strain TOR1, stronger effect = lower value 0.926
